# In the supplement of paper PMC9492666:
# Counter-ions that a name gives are not always drawn.
# Columns and labels:
# HCC1937 = test: relative cell viability, compound + erastin, vs DMSO (fraction of DMSO control); higher = less growth inhibition; details: 72 h
# MDA-MB-231 = test: as above; details: 72 h
# 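Further: viability read by CCK-8 kit in 96-well plates, part of a combination screen pairing lipid-metabolism-targeting compounds with erastin.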
SMILES,relative cell viability (HCC1937),relative cell viability (MDA-MB-231)
O=C(CCCCc1ccc2c(c1)OCO2)N1CCCCC1 + CCOc1ccccc1-n1c(C(C)N2CCN(C(=O)COc3ccc(Cl)cc3)CC2)nc2ccccc2c1=O [erastin],0.549,0.35
C[C@]12CC[C@@H](O)C[C@@H]1CC[C@@H]1[C@@H]2CC[C@]2(C)C(=O)CC[C@@H]12 [Androsterone] + CCOc1ccccc1-n1c(C(C)N2CCN(C(=O)COc3ccc(Cl)cc3)CC2)nc2ccccc2c1=O [erastin],0.763,0.564
O=C(O)CN(CC(=O)O)c1ccccc1OCCOc1ccccc1N(CC(=O)O)CC(=O)O + CCOc1ccccc1-n1c(C(C)N2CCN(C(=O)COc3ccc(Cl)cc3)CC2)nc2ccccc2c1=O [erastin],0.597,0.765
CC(C)(Oc1ccc(C2CC2(Cl)Cl)cc1)C(=O)O (configuration not stated) [Ciprofibrate] + CCOc1ccccc1-n1c(C(C)N2CCN(C(=O)COc3ccc(Cl)cc3)CC2)nc2ccccc2c1=O [erastin],0.848,0.628
C=C[C@H]1CN2CC[C@H]1C[C@@H]2[C@@H](O)c1ccnc2ccc(OC)cc12 [Quinidine sulfate] + CCOc1ccccc1-n1c(C(C)N2CCN(C(=O)COc3ccc(Cl)cc3)CC2)nc2ccccc2c1=O [erastin],0.7,0.398
C[C@@H](Nc1nc(N[C@H](C)C(F)(F)F)nc(-c2cccc(Cl)n2)n1)C(F)(F)F [Vorasidenib] + CCOc1ccccc1-n1c(C(C)N2CCN(C(=O)COc3ccc(Cl)cc3)CC2)nc2ccccc2c1=O [erastin],0.607,0.68
Cc1cc(N2C[C@@H](C)N[C@@H](C)C2)ncc1-c1ccc(-c2nc3c(ccn3C)c(=O)[nH]2)cc1 + CCOc1ccccc1-n1c(C(C)N2CCN(C(=O)COc3ccc(Cl)cc3)CC2)nc2ccccc2c1=O [erastin],0.506,0.551
CCCC[S+]([O-])c1sc2nc(-c3cccs3)cc(-c3ccccc3)c2c1N (configuration not stated) + CCOc1ccccc1-n1c(C(C)N2CCN(C(=O)COc3ccc(Cl)cc3)CC2)nc2ccccc2c1=O [erastin],0.72,0.715
CCC1=N[C@H]2C[C@@]3(C(=O)N(OC)c4ccccc43)[C@H]3CC1[C@@H]2CO3 [Humantenmine] + CCOc1ccccc1-n1c(C(C)N2CCN(C(=O)COc3ccc(Cl)cc3)CC2)nc2ccccc2c1=O [erastin],0.573,0.63
CC(C)(O)c1ccccc1CC[C@@H](SCC1(CC(=O)O)CC1)c1cccc(/C=C/c2ccc3ccc(Cl)cc3n2)c1 [Montelukast] + CCOc1ccccc1-n1c(C(C)N2CCN(C(=O)COc3ccc(Cl)cc3)CC2)nc2ccccc2c1=O [erastin],0.561,0.829
CCOP(=O)(OCC)C(=Cc1cc(C(C)(C)C)c(O)c(C(C)(C)C)c1)P(=O)(OCC)OCC + CCOc1ccccc1-n1c(C(C)N2CCN(C(=O)COc3ccc(Cl)cc3)CC2)nc2ccccc2c1=O [erastin],0.534,0.648
Fc1ccc(-c2c3cccc(C(F)(F)F)c3nn2Cc2ccc(F)cc2Cl)cc1 + CCOc1ccccc1-n1c(C(C)N2CCN(C(=O)COc3ccc(Cl)cc3)CC2)nc2ccccc2c1=O [erastin],0.797,0.509
CC1(C)C[C@H]2C3=CC[C@@H]4[C@@]5(C)CC[C@H](O)[C@@](C)(CO)[C@@H]5CC[C@@]4(C)[C@]3(C)C[C@H](O)[C@@]2(CO)[C@@H](O)[C@@H]1O [Gymnemagenin] + CCOc1ccccc1-n1c(C(C)N2CCN(C(=O)COc3ccc(Cl)cc3)CC2)nc2ccccc2c1=O [erastin],0.918,0.785
C[C@@H]1O[C@@H](O[C@H]2[C@H](Oc3cc(O)c4c(c3)O[C@H](c3ccc(O)cc3)CC4=O)O[C@H](CO)[C@@H](O)[C@@H]2O)[C@H](O)[C@H](O)[C@H]1O [Naringin] + CCOc1ccccc1-n1c(C(C)N2CCN(C(=O)COc3ccc(Cl)cc3)CC2)nc2ccccc2c1=O [erastin],0.902,0.632
CCN(CC)C(=O)N1CCN(C)CC1 [Diethylcarbamazine citrate] + CCOc1ccccc1-n1c(C(C)N2CCN(C(=O)COc3ccc(Cl)cc3)CC2)nc2ccccc2c1=O [erastin],0.729,0.907
COc1ccc(-c2cc(=O)c3c(O)c(OC)c(OC)c(OC)c3o2)cc1OC + CCOc1ccccc1-n1c(C(C)N2CCN(C(=O)COc3ccc(Cl)cc3)CC2)nc2ccccc2c1=O [erastin],0.573,0.784
CCCCCCCCCCOc1ccc(C(=O)Nc2cc(C(=O)NCCCC)ccc2SC)cc1 + CCOc1ccccc1-n1c(C(C)N2CCN(C(=O)COc3ccc(Cl)cc3)CC2)nc2ccccc2c1=O [erastin],0.739,0.845
CCCCCCCCCCC[C@@H](C[C@@H]1OC(=O)[C@H]1CCCCCC)OC(=O)[C@H](CC(C)C)NC=O [Orlistat] + CCOc1ccccc1-n1c(C(C)N2CCN(C(=O)COc3ccc(Cl)cc3)CC2)nc2ccccc2c1=O [erastin],0.725,0.52

SMILES,relative cell viability (HCC1937),relative cell viability (MDA-MB-231)
Cc1ccc(CN(CC(O)COc2cccc3[nH]ccc23)C(C)(C)C)cc1 (configuration not stated) + CCOc1ccccc1-n1c(C(C)N2CCN(C(=O)COc3ccc(Cl)cc3)CC2)nc2ccccc2c1=O [erastin],0.731,0.846
CC(C)CCC[C@@H](C)[C@H]1CC[C@H]2[C@@H]3CC=C4C[C@@H](O)CC[C@]4(C)[C@H]3CC[C@]12C [Cholesterol] + CCOc1ccccc1-n1c(C(C)N2CCN(C(=O)COc3ccc(Cl)cc3)CC2)nc2ccccc2c1=O [erastin],0.901,0.953
CCCc1cc(-c2nc(-c3ccc(NS(C)(=O)=O)cc3)cs2)ccn1 + CCOc1ccccc1-n1c(C(C)N2CCN(C(=O)COc3ccc(Cl)cc3)CC2)nc2ccccc2c1=O [erastin],0.394,0.651
CC(=O)Oc1cc(C(F)(F)F)ccc1C(=O)O [Triflusal] + CCOc1ccccc1-n1c(C(C)N2CCN(C(=O)COc3ccc(Cl)cc3)CC2)nc2ccccc2c1=O [erastin],0.751,0.648
COc1cc(N(C)C)cc(CN(C)CCc2ccc([N+](=O)[O-])cc2)c1O [CDC25 Phosphatase Inhibitor I] + CCOc1ccccc1-n1c(C(C)N2CCN(C(=O)COc3ccc(Cl)cc3)CC2)nc2ccccc2c1=O [erastin],0.663,0.781
Cc1ccc(C)c(OCCCC(C)(C)C(=O)O)c1 [Gemfibrozil] + CCOc1ccccc1-n1c(C(C)N2CCN(C(=O)COc3ccc(Cl)cc3)CC2)nc2ccccc2c1=O [erastin],0.688,0.941
COc1cc(N2CCN(C)CC2)ccc1Nc1ncc2c(n1)N(C1CCC1)C(=O)N(c1c(C)cccc1C)C2 + CCOc1ccccc1-n1c(C(C)N2CCN(C(=O)COc3ccc(Cl)cc3)CC2)nc2ccccc2c1=O [erastin],0.56,0.586
Nc1ncnc2c1ncn2C1OC(COP(=O)(O)O)C(O)C1O (configuration not stated) [Adenosine 5'-monophosphate monohydrate] + CCOc1ccccc1-n1c(C(C)N2CCN(C(=O)COc3ccc(Cl)cc3)CC2)nc2ccccc2c1=O [erastin],0.97,1.07
COc1ccc(-c2c[nH]c3nccc(-c4ccsc4)c23)c(OC)c1 + CCOc1ccccc1-n1c(C(C)N2CCN(C(=O)COc3ccc(Cl)cc3)CC2)nc2ccccc2c1=O [erastin],0.675,0.834
O=S(=O)(Nc1ccc(C(O)(C(F)(F)F)C(F)(F)F)cc1)c1cccs1 + CCOc1ccccc1-n1c(C(C)N2CCN(C(=O)COc3ccc(Cl)cc3)CC2)nc2ccccc2c1=O [erastin],0.652,0.568
CC(C)(C)c1ccc(-c2nc3ccccc3[nH]2)cc1 + CCOc1ccccc1-n1c(C(C)N2CCN(C(=O)COc3ccc(Cl)cc3)CC2)nc2ccccc2c1=O [erastin],0.225,0.295
C[C@H]1N=C(N(C)C)N=C(N)N1 [Imeglimin hydrochloride] + CCOc1ccccc1-n1c(C(C)N2CCN(C(=O)COc3ccc(Cl)cc3)CC2)nc2ccccc2c1=O [erastin],0.69,0.695
COc1ccc(C2(CNC(=O)c3ccc(NC(=O)c4ccco4)cc3)CCOCC2)cc1 + CCOc1ccccc1-n1c(C(C)N2CCN(C(=O)COc3ccc(Cl)cc3)CC2)nc2ccccc2c1=O [erastin],0.518,0.728
CN(C(=O)n1cnc(-c2ccc[n+]([O-])c2)c1)C1CCCCC1 + CCOc1ccccc1-n1c(C(C)N2CCN(C(=O)COc3ccc(Cl)cc3)CC2)nc2ccccc2c1=O [erastin],0.427,0.613
O=C(O)CCn1c2c(c3ccccc31)C[C@H](NS(=O)(=O)c1ccc(F)cc1)CC2 [Ramatroban] + CCOc1ccccc1-n1c(C(C)N2CCN(C(=O)COc3ccc(Cl)cc3)CC2)nc2ccccc2c1=O [erastin],0.494,0.806
N#Cc1ccc(Oc2cccc(NC(=O)Nc3ccc(Cl)c(C(F)(F)F)c3)c2)cc1 + CCOc1ccccc1-n1c(C(C)N2CCN(C(=O)COc3ccc(Cl)cc3)CC2)nc2ccccc2c1=O [erastin],0.0713,0.127
CCCCCCCCCc1ccc(B(O)O)cc1 [4-Nonylphenylboronic acid] + CCOc1ccccc1-n1c(C(C)N2CCN(C(=O)COc3ccc(Cl)cc3)CC2)nc2ccccc2c1=O [erastin],0.9,0.358
C[C@]12C=CC(=O)N[C@@H]1CC[C@@H]1[C@@H]2CC[C@]2(C)[C@@H](C(=O)Nc3cc(C(F)(F)F)ccc3C(F)(F)F)CC[C@@H]12 [Dutasteride] + CCOc1ccccc1-n1c(C(C)N2CCN(C(=O)COc3ccc(Cl)cc3)CC2)nc2ccccc2c1=O [erastin],0.573,0.596
